15 compounds from PubChem BioAssay (NCATS) can be followed below.

The target in test [1] is Phospholipid hydroperoxide glutathione peroxidase GPX4 (Homo sapiens) (UniProt P36969). The test can be described thus: Primary qHTS Assay for Inhibitors of Recombinant Selenoprotein Glutathione Peroxidase 4 (GPX4) (AID 1845192). Also: nearly all actives have a fitted effect of over 65% in size. The settings on record: recombinant GPX4, GR-coupled NADPH fluorescence, 15 min; series mostly up to 50 µM. The gist of the method:
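GR-coupled assay: recombinant GPX4 preincubated 30 min with compound at room temperature; final 200 nM GPX4, 1 mM GSH, 0.5 mM cumene hydroperoxide, 0.5 mM NADPH, 100 nM GR, 0.01% BSA, pH 7.5 Tris. NADPH fluorescence (340/450 nm) read at 0 and 15 min.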
Background: Quantitative high-throughput screening tests each substance at several concentrations.

The target of test [2] is Luciferin 4-monooxygenase (Photinus pyralis) (UniProt P08659). The test can be described thus: Primary firefly luciferase (FLuc) qHTS assay for identification of artifact compounds. (AID 1845220). Also: nearly all actives have a fitted effect of over 60% in size. Conditions: purified firefly luciferase, luminescence, 5 min; series mostly up to 54.1 µM. The gist of the method:
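Enzymatic FLuc inhibition assay: compounds pre-exposed to luciferin/ATP (10 uM each) for 15 min, then purified P. pyralis enzyme at 10 nM added. Read-out: luminescence at 5 min.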

Test [3] in a line: Primary fluorescence-based thiol-reactive (MSTI) qHTS assay for identification of artifact compounds. (AID 1845221).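 Also: thiol-reactive compounds lower the probe fluorescence signal; nearly all actives have a fitted effect of over 65% in size.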 The settings on record: MSTI thiol-reactivity probe, 1 h; series mostly up to 53.8 µM. In a few lines:
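Reactivity toward the thiol probe MSTI (4 uM) is scored by fluorescence at Ex/Em 525/598 nm after 1 h at room temperature. Acetyl-MSTI and MSTI define the activity scale.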

Test [4] concerns Nanoluciferase (engineered Oplophorus gracilirostris luciferase). The test can be described thus: Primary Nanoluciferase (NLuc) qHTS assay for identification of artifact compounds. (AID 1845222).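 Also: NLuc secreted into diluted conditioned medium of S16 cells.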 Conditions: NLuc-conditioned medium, Nano-Glo luminescence, 5 min; series mostly up to 54.1 µM. The gist of the method: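 S16 cell supernatant NLuc, 1:55; cpds qHTS; 15 min RT dark; Nano-Glo substrate 1:100, 5 min; luminescence; Hill fit of % inhibition.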

Test [5] addresses Glutathione peroxidase 1 (Homo sapiens) (UniProt P07203). The experiment in a line: Primary qHTS Assay for Inhibitors of Recombinant Selenoprotein Glutathione Peroxidase 1 (GPX1) (AID 1845191). Also: nearly all actives have a fitted effect of over 65% in size. The settings on record: recombinant GPX1, GR-coupled NADPH fluorescence, 15 min; series mostly up to 48.8 µM. The gist of the method:
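GR-coupled assay: compounds preincubated 30 min at room temperature with GPX1, then reaction started with CHP; final 10 nM GPX1, 1 mM GSH, 0.5 mM CHP, 0.5 mM NADPH, 100 nM GR, 0.01% BSA, pH 7.5 Tris buffer. NADPH fluorescence (340/450 nm) read at 0 and 15 min.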

Records with an inconclusive call do not appear. A call without a number means that no potency is given here. The source made the active and inactive calls. Calls follow the shape of the dose curve; as a rule, active = well fitted curve in the direction sought with a large enough effect; inconclusive = small, poorly fitted or top-dose-only effect, or another doubt; inactive = no such curve, though single readings can be large; an effect the other way counts as inactive or inconclusive.

Sequence of Phospholipid hydroperoxide glutathione peroxidase GPX4 (Homo sapiens) (P36969 whole entry, looked up): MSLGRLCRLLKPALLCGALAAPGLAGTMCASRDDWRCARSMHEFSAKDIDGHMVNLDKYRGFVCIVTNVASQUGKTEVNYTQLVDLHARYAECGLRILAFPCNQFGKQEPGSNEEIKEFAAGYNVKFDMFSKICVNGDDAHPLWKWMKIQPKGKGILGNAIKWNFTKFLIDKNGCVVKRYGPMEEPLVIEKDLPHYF
Sequence of Glutathione peroxidase 1 (Homo sapiens) (P07203 whole entry, looked up): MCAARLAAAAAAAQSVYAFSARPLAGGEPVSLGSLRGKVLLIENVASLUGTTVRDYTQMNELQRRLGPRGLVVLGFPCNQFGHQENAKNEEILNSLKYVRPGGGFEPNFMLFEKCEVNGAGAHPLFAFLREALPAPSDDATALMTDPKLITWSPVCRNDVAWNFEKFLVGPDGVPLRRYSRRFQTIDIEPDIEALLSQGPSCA

For `CCOC(=O)NC(C)(C)Cc1ccc(Cl)cc1`, in test [1], the Potency entry is “inactive”. For the same compound, the compound was called inactive in test [2], in test [3] and in test [4].
For the compound `CNC(=O)Oc1cccc2ccccc12`, in test [1], the Potency result was “inactive”.
For `O=C(N[C@@H]1N=C(c2ccccc2F)c2cccc3c2N(CC3)C1=O)c1cc2ccccc2[nH]1`, the Potency entry in test [1] was “inactive”. The compound was classed as inactive in test [3] and in test [4].
On to `O=C(NC(=O)c1c(F)cccc1F)Nc1cc(Cl)c(OC(F)(F)C(F)C(F)(F)F)cc1Cl` (stereo not drawn), for which the Potency entry in test [1] was “inactive”.
`CCC(=O)O[C@H]1CC[C@H]2[C@@H]3CCC4=CC(=O)CC[C@]4(C)[C@H]3CC[C@]12C`: the Potency result in test [1] is “inactive”.
`O=C(O)CCCCCCNC1c2ccccc2CCc2ccccc21`: the outcome in test [5], in test [2], in test [3] and in test [4] was inactive.
`O=C(O)Cc1ccccc1`: the Potency result in test [1] is “inactive”.
With `C[C@H](N)[C@H](O)c1ccc(O)c(O)c1`, the Potency entry in test [1] is “inactive”.
In the case of `CCCC[N+]1(C)[C@@H]2CC(OC(=O)[C@H](CO)c3ccccc3)C[C@H]1[C@@H]1O[C@@H]12` (stereo partly drawn), the Potency result in test [1] is “inactive”. The compound was classed as inactive in test [2], in test [3] and in test [4].
For `CC(CC(C(N)=O)(c1ccccc1)c1ccccc1)N(C)C` (stereo not drawn), the Potency entry in test [1] is “inactive”.
As to `C[C@]12Cc3nonc3C[C@@H]1CC[C@@H]1[C@@H]2CC[C@@]2(C)[C@H]1CC[C@]2(C)O`, the Potency entry in test [1] was “inactive”.
The same measure, in the same setting: for `C[C@@H]1O[C@@H](O[C@@H]2C=C3CC[C@@H]4[C@H](CC[C@]5(C)[C@@H](c6ccc(=O)oc6)CC[C@]45O)[C@@]3(C)CC2)[C@H](O)[C@H](O)[C@H]1O` the value was “inactive”; for `Clc1ccc(CO/N=C(\Cn2ccnc2)c2ccc(Cl)cc2Cl)c(Cl)c1`, “inactive”.
Regarding `Cc1nnc2n1-c1sc(CCc3ccc(CC(C)C)cc3)cc1C(c1ccccc1Cl)=NC2C` (stereo not drawn), the compound was called inactive in test [2], in test [3] and in test [4].
Consider `CCC(=O)C(CCN(C)C)(c1ccccc1)c1ccccc1`, for which the Potency result in test [1] is “inactive”.
